# Where “and” joins values, the source holds several entries; their conditions need not be identical. Equal entries are not always repeated. Out of some 190,000 compounds screened, about 6,900 (3.6%) were called active. The list comes from a sample in which actives are over-represented; it also holds similar structures and randomly drawn compounds. Values without a mark were called inactive. No stated cut-off is given here; in the data, active means inhibition above about 50%; inactive means the rest.
# Biological target: Huntingtin (Homo sapiens) (UniProt P42858)
# Test: mutant huntingtin-calmodulin interaction inhibitors – biochemical, AlphaScreen, primary screen (AID 1671202);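 further: 0% = both proteins with DMSO and 100% = one protein alone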
# Conditions: AlphaScreen His-mHTT/GST-CaM binding, luminescence; at 15 µM, stronger effect = higher value
# Chain of Huntingtin (Homo sapiens) (P42858 whole entry, looked up, stated change not applied): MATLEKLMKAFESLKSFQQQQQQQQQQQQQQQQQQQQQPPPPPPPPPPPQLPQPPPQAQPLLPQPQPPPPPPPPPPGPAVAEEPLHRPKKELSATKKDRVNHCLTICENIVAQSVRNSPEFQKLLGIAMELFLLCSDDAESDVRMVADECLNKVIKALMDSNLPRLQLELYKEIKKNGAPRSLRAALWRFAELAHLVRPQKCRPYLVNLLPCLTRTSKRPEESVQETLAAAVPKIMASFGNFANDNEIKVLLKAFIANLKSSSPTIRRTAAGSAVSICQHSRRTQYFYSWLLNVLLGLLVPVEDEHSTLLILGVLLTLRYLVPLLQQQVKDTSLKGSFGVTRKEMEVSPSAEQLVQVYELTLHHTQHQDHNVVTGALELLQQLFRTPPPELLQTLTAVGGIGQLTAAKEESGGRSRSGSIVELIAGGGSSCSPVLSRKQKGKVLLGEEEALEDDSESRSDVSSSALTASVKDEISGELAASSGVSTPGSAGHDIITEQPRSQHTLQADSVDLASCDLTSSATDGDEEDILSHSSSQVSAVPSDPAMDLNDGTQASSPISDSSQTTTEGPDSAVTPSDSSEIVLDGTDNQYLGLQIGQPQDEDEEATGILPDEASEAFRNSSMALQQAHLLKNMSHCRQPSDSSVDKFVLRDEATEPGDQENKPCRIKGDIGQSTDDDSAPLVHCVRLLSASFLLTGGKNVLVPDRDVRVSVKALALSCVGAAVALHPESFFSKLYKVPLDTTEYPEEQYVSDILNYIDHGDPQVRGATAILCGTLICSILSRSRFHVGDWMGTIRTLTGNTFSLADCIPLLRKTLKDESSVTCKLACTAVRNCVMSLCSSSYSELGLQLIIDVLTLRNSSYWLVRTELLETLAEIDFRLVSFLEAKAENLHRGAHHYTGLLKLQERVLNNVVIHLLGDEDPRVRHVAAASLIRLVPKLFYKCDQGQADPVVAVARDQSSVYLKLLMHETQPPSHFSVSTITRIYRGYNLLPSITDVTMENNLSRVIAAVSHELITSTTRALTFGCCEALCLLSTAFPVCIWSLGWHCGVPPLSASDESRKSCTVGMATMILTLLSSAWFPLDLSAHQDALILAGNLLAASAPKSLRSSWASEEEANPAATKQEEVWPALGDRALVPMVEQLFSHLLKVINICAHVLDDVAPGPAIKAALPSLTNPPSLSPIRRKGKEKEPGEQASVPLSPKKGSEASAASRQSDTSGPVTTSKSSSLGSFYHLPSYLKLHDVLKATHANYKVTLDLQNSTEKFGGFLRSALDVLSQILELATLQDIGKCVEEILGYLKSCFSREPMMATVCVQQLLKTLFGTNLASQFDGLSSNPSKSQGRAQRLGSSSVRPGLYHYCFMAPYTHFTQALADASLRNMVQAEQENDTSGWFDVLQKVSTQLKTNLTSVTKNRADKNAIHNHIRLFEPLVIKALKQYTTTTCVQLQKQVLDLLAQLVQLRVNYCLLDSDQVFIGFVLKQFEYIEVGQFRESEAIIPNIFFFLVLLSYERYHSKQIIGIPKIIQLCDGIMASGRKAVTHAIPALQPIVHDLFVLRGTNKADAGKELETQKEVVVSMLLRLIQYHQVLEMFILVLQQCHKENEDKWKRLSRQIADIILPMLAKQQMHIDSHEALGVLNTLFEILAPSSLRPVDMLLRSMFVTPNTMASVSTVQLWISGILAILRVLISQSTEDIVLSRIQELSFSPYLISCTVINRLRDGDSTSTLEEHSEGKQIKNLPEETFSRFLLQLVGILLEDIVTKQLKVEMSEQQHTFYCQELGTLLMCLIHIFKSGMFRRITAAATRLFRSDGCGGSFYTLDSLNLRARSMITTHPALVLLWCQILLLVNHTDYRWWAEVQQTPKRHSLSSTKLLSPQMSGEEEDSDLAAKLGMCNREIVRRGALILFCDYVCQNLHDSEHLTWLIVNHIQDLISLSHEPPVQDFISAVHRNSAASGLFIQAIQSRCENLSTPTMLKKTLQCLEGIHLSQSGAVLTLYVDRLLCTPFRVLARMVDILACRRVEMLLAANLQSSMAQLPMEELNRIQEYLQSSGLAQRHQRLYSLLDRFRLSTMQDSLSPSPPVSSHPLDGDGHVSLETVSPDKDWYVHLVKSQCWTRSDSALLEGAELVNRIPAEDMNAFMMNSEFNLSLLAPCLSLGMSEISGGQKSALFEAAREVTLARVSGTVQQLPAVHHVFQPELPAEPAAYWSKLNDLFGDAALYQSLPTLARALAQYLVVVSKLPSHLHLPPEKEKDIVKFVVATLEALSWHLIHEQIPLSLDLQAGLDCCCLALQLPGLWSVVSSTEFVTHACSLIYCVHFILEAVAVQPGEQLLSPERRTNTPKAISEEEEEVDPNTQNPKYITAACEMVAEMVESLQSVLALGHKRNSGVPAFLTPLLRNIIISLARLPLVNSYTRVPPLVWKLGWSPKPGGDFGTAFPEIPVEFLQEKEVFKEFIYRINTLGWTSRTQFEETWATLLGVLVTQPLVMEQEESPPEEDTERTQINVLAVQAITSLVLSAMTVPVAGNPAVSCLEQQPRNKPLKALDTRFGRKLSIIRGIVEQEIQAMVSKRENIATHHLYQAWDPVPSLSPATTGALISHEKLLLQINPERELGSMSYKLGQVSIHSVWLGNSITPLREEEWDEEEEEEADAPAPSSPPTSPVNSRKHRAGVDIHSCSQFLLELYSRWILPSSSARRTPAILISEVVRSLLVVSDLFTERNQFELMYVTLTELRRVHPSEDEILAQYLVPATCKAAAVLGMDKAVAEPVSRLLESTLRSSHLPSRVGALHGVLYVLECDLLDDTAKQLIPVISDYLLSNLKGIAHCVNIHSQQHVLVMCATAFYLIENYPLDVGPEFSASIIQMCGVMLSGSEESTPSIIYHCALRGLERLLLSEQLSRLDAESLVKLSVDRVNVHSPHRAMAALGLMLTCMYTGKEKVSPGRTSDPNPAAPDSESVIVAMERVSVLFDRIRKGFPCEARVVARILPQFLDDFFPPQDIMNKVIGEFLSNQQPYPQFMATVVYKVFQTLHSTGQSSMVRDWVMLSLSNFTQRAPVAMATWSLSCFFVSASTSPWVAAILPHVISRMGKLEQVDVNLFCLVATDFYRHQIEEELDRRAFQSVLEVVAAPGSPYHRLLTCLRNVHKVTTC
row,SMILES,inhibition
1,c1ccc(CN=C2Nc3ccccc3NC23CCCNC3)cc1 (centres undefined),25.7%
2,COc1ccccc1CC(=O)N1CCCn2nc(-c3ccc(C)cc3)cc2C1,37.9%
3,Cc1cccc2c(C(=O)N3CCOCC3)cc(-c3ccccc3)nc12,26.2%
4,COc1ccc(-n2c3c(cc(C(=O)N4CCOCC4)c2=O)C(=O)CC(C)(C)C3)cc1,-1%
5,CCCCCCN1CCS(=O)(=O)N(Cc2ccc(C(F)(F)F)cc2)C(C(=O)OC)C1 (centres undefined),-0.1%
6,COc1ccc(C2CC(=O)C3=C(C2)Nc2ccccc2NC3c2cc(F)ccc2F)cc1 (centres undefined),23%
7,Cc1ccc(C2Oc3ccccc3C3CC(c4cccs4)=NN32)o1 (centres undefined),63% (active)
8,O=C(Nc1ccc(N2CCOCC2)cc1)c1cccc(Br)c1,-1.7%
9,Cc1cccc(C(=O)NCCC2CCN(C(=O)Nc3cccc(Cl)c3)CC2)c1,-18.9%
10,CC(=O)N(C)CC(=O)N1N=C(c2cccs2)CC1c1ccccc1Cl (centres undefined),1.2%
11,CC(C)NC(=O)N1CCc2[nH]cnc2C1c1ccccn1 (centres undefined),83.5% (active)
12,Cn1c(SCc2ccc([N+](=O)[O-])cc2)nnc1-c1cccs1,4%
13,CC(=O)Nc1ccc(NC(=O)c2ccc(N(C)C)cc2)cc1,5.9%
14,Cc1ccc(C)c(NC(=O)N2CCc3c(c(COCc4cccc(F)c4)nn3C)C2)c1,23.8%
15,O=C(CC(C(=O)O)N1CCNCC1)Nc1ccc(OC(F)F)cc1 (centres undefined),-16.1%
16,CC(C)C1C(=O)N(Cc2cn(CCC3OCCO3)nn2)CCS(=O)(=O)N1Cc1ccc(-c2ccccc2C(F)(F)F)cc1 (centres undefined),43.5%
17,CCCN(CCC)CCCNC(=O)CSc1nc2nc(C)c(Cc3ccccc3)c(C)n2n1,7%
18,CCOc1ccc(-c2nn(C)c(C)c2Oc2ccccc2)c(O)c1,-3.5%
19,C[C@H]1COc2cc(N3CCSCC3)ccc2S(=O)(=O)N1,-12%
20,CCn1cc(CCNC(C)=O)c2cccnc21,-8.1%
21,CC(C)N1C/C(=C\c2ccsc2)C(=O)/C(=C/c2ccsc2)C1,45%
22,CC(NC(=O)CN1CCOCC1)C1CC1 (centres undefined),-8.9%
23,Cc1ccc(C(=O)N2CCCC(COc3ccc(C(=O)N4CCOCC4)cc3)C2)cc1 (centres undefined),5.35%
24,CCn1cc(-c2ccccc2)cc1C(=O)NCc1ccccn1,47.4%

row,SMILES,inhibition
1,CCCn1cnnc1C1CCCCN1C(=O)c1ccncc1 (centres undefined),-3.5%
2,N#Cc1ccc(C(=O)NCc2[nH]nc3ccccc23)cc1,64.3% (active)
3,CCOc1cc(/C=C2\C(=O)NN(c3cccc(Cl)c3)C2=O)ccc1O,8%
4,COCc1cc(C)nc2sc(C3=NC(C)(C)Cc4ccccc43)c(N)c12,58% (active)
5,O=C1C2C3C=CC(C3)C2C(=O)N1c1ccc(Nc2ccc3c(c2)CCC3)c([N+](=O)[O-])c1 (centres undefined),74% (active)
6,O=C(NCc1ccco1)N1CCC2(CC1)Nc1ccccc1-n1cccc12,67.5% (active)
7,Cc1cc2c(N3CCCC(C(=O)Nc4cccc(F)c4)C3)nccc2s1 (centres undefined),-8.41%
8,COc1ccc([N+](=O)[O-])cc1NC(=O)c1ccc(C)c(Br)c1,8.5%
9,O=C(c1ccco1)N1CCN(c2ccc([N+](=O)[O-])cc2)CC1,0.2%
10,Cc1ccc(-c2ccc(CN3C(C(C)C)C(=O)N(Cc4cn(CCC5OCCCO5)nn4)CCS3(=O)=O)cc2)cc1 (centres undefined),19%
11,COc1ccc(C2CC(c3cccs3)=NN2c2ccccc2)cc1 (centres undefined),-183%
12,CN1CCN(C(=O)c2cc3c(=O)n(C)ccc3n2C)CC1,-9.9%
13,CC(C)CC1C(=O)N(Cc2cn(Cc3ccco3)nn2)CCS(=O)(=O)N1Cc1ccc(-c2ccc(Cl)c(Cl)c2)cc1 (centres undefined),97.6% (active)
14,O=C1NC2(CCN(C(=O)c3ccccc3)CC2)Nc2cc(Cl)ccc21,-7.3%
15,COC(=O)C1CN(CCc2ccccc2)CCS(=O)(=O)N1Cc1ccc(F)cc1 (centres undefined),50.6% (active)
16,COc1cc(OC)c(OC)cc1C=Nc1ccccc1C(=O)O,5.4%
17,O=C(c1ccsc1)N1CCCC2(C1)Nc1ccccc1NC2=NC1CCCC1 (centres undefined),4.96%
18,CCC(=O)NCc1nc2c(n1CC)CN(S(=O)(=O)Cc1ccc(Cl)cc1)CC2,0.5%
19,COc1ccc(OC)c(Nc2nc(CC(=O)Nc3nc4ccccc4s3)cs2)c1,54.7% (active)
20,CC(=O)c1cccc(N=Cc2cc([N+](=O)[O-])ccc2O)c1,6%
21,COc1ccc(C(=O)N2CCCC(c3ccnc(Nc4ccccc4)n3)C2)cc1 (centres undefined),69.4% (active)
22,CC1CCc2nn(CC(=O)Nc3ccccc3Cl)c(=O)cc2C1 (centres undefined),0.27%
23,CC(C)N1COc2ccc3c(=O)c(-c4ccccc4)coc3c2C1,-2.5%
24,Cc1ccc(C)c(NC(=O)c2cc3n(n2)CCCN(Cc2ccccc2)C3=O)c1,-4.93%

row,SMILES,inhibition
1,CCN(CC)S(=O)(=O)c1ccc2oc(C(=O)NCC3CCCO3)c(C)c2c1 (centres undefined),6%
2,Cc1cccc(OCC(O)CNC2CCCC2)c1 (centres undefined),-1.4%
3,COCCN1C(=O)c2ccccc2C(C(=O)NCC2CCCO2)C1c1ccc(F)cc1 (centres undefined),0%
4,O=C(NC1CC1)C1CCN(c2nc3ccc(-c4ccccc4)nc3s2)CC1,0.8%
5,COc1cccc(C=C2Oc3c(ccc4c3CN(Cc3cc(OC)c(OC)c(OC)c3)CO4)C2=O)c1,56.5% (active)
6,CCc1onc(C)c1C1CCCN1C(=O)c1nn(C)cc1Cl (centres undefined),-0.93%
7,Cc1[nH]c(=O)[nH]c(=O)c1S(=O)(=O)Nc1ccccn1,-4%
8,Cn1nccc1C(=O)N1CCCC(c2n[nH]c(C3CC3)n2)C1 (centres undefined),5.54%
9,Cn1cc(CCN2CCN(C(=O)c3ccc(C(F)(F)F)cc3)CC2)c2cccnc21,54.6% (active)
10,Cc1ccccc1CNC(=O)C1(C)CCCN(C(=O)c2cccc(Cl)c2)C1 (centres undefined),19.4%
11,CCN(CCCNC(=O)C1CC(=O)N(C2CCCCCCC2)C1)c1cccc(C)c1 (centres undefined),53% (active)
12,CC1(C)c2ccccc2N2CC(=O)NC21/C=C/c1cccc(Br)c1 (centres undefined),100% (active)
13,O=C(CN1N=C(c2ccccc2)CCC1=O)NCCc1ccc(Cl)cc1,29%
14,O=C(NCCC1CCN(C(=O)c2ccc(F)cc2)CC1)c1ccc(F)cc1,-1.87%
15,O=C(Nc1ccc(F)cc1)c1cc(S(=O)(=O)NCc2ccc(F)cc2)ccc1F,-3%
16,O=C(CSc1ccc(C(F)(F)F)cc1[N+](=O)[O-])Nc1ccccc1Cl,8%
17,CCn1cc2c3c(cccc31)CN(C(=O)c1ccc(OC)cc1)CC2,44.1%
18,CN1CCCc2cc(C(CNC(=O)c3ccccc3Cl)N3CCOCC3)ccc21 (centres undefined),19.8%
19,O=[N+]([O-])c1ccccc1/C=C/CN1CCN(c2ccccc2)CC1,32.8%
20,COC(=O)c1ccc(Oc2coc3c4c(ccc3c2=O)OCN(c2ccc(OC)cc2OC)C4)cc1,54.7% (active)
21,CC1CCCC(C)N1C(=O)c1cccc2c1-c1ccccc1C2=O (centres undefined),-6% and 2.5%
22,COc1cc(CNc2cc(C)cc(C)c2)c([N+](=O)[O-])cc1OC,75% (active)
23,Cc1ccc(Cc2c(C)nc(C)nc2N2CCN(C(=O)c3ccccc3)CC2)cc1,11.3%
24,COc1ccc(-c2c(C)cc3oc(=O)cc(-c4ccccc4)c3c2C)cc1F,-2.4%

row,SMILES,inhibition
1,COc1cccc(CNC(=O)CC2CCN(S(=O)(=O)c3ccc(Cl)s3)CC2)c1,-9.77%
2,COc1cc(Nc2ncc3c(n2)CCN(Cc2cc(OC)ccc2OC)C3)cc(OC)c1,76.3% (active)
3,COc1cc(OC)c2c(c1)OC(=O)CC2c1cc(OC)c(OC)c(OC)c1 (centres undefined),3.2%
4,CCCCCCN1C[C@@H](O)[C@H](n2cc(COC(=O)c3ccccc3)nn2)C[C@@H]1c1ccc(Cl)cc1,-4.7%
5,CN(C)CCNC(=O)c1cc2n(n1)CCCN(Cc1cccc(F)c1)C2=O,-3.78%
6,CN(C)c1ccc(CN2CCc3nc(N4CCN(c5ccccc5F)CC4)ncc3C2)cc1,39.9%
7,COc1cccc(N2C(=O)C3CCCN3C2c2ccc(F)cc2)c1 (centres undefined),5.08%
8,O=C(c1cc(-c2ccccc2)n[nH]1)N1CCN(c2ncccn2)CC1,-17.7%
9,CCCNC(=O)C1CCN(Cc2cn(C)c3ccc(Cl)cc23)CC1,-7.24%
10,O=C(Cc1ccccc1)ON=C1C=CC(=NOC(=O)c2ccccc2)C=C1,14%
11,CC(=O)N1CCc2cc(N3CC(C(=O)Nc4ccc(C)cc4F)CC3=O)ccc21 (centres undefined),-5.06%
12,CCOC(=O)Nc1ccc2c(c1)CN(C(=O)c1cccs1)CC2,2.5%
13,CC(=O)c1ccc(NC(=O)CSc2ncc(-c3ccc(C)c(C)c3)o2)cc1,2.5%
14,O=C(c1ccc(-c2ccsc2)nc1)N1CCOCC1,-3.2%
15,O=C(NCC(c1cccs1)N1CCOCC1)C(=O)Nc1ccon1 (centres undefined),-10.7%
16,Cc1nc(C2CCN(C(=O)c3cccc(F)c3)CC2)sc1C(=O)NCc1cccnc1,9.99%
17,O=C1CC[C@@H]2CC3(C[C@@H]4CCN1[C@H]24)Nc1cc([N+](=O)[O-])ccc1NC3=NC1CCCCC1 (some centres undefined),57.5% (active)
18,COc1ccc(C2=N/C(=C\c3ccc(Cl)cc3)C(=O)O2)cc1OC,-4%
19,Cc1nn2cc(-n3cc([N+](=O)[O-])cn3)cnc2c1[N+](=O)[O-],-2.97%
20,O=C(Nc1ccc(N2CCN(c3ccccc3)C2=O)nc1)c1ccc(F)cc1,1.4%
21,COCCCNC(=O)c1ccc2c(c1)ncn2-c1ccc(F)c(F)c1,9%
22,COc1ccc(OC)c2[nH]c(=O)c(CCNC(=O)c3ccc(C)c(C)c3)cc12,28%

# Reference: PubChem BioAssay AID1671202 (University of Kansas High Throughput Screening Laboratory, 2021)
